In PubChem BioAssay (Tox21):
Inconclusive results are not listed. Active and inactive are the calls of the source. Calls follow the shape of the dose curve; as a rule, active = well fitted activation curve with a large enough effect in the repeat runs; inconclusive = weak or mixed curves; inactive = flat fitted curve, though single readings scatter.

Experiment: A CellTox Green Cytotoxicity Assay to monitor cytotoxicity in HEK293 cells - 40 hour (AID 1224871); also: nearly all actives have a fitted effect of over 45% in size
Conditions: CellTox Green fluorescence; series mostly up to 76.8 µM; cytotoxicity increase: at the top concentration
From the text: National Center for Advancing Translational Sciences [NCATS]
NIH Chemical Genomics Center [NCGC]
U.S. Environmental Protection Agency [EPA]
National Institutes of Environmental Health Sciences [NIEHS]
National Toxicology Program [NTP]
Cell-based models are critical for drug discovery. Determining the natural cytotoxic effects resulting from test compounds is an essential research activity. A CellTox Green Cytotoxicity Assay to monitor cytotoxicity in real time of continues cell culture during 40 hours of the compound treatment was used to screen Tox21 10K library compounds in Hek293 cells. CellTox Green Cytotoxicity Assay is a nonlytic, homogeneous, biofluorescent method to measure cytotoxicity in cell culture after experimental manipulation. The assay system uses a proprietary asymmetric cyanine dye that is excluded from viable cells but preferentially stains the dead cell's DNA. […] Viable cells produce no appreciable increases in fluorescence. Therefore, the fluorescence signal produced by the binding interaction with dead cell DNA is proportional to cytotoxicity.
The mixture of Hek293 cell suspension and reagents were dispensed at 600cells/6 ul/well in 1536-well tissue culture treated black solid bottom plates using a Multidrop dispenser. After the assay plates were incubated at a 37 C/5% CO2 incubator for 5 hours, 23 nL of compounds dissolved in DMSO, positive and negative controls was transferred to the assay plate by a pintool work station. The plates were incubated at 37 C for 40 hours. The fluorescence intensity were measured at 0h, 8h, 16h, 24h, 32h and 40h time points using ViewLux plate reader during compound treatment.
% is scaled to controls: 0 for no effect and ±100 for the full control effect; potency is read from the fitted curve at half-maximal effect.

SMILES | cytotoxicity increase | Potency
CC(C)CCOCCC(C)C | -11.4% (inactive) | –
CC(C)=CC1CC(C)CCO1 (stereo not given) | -0.0404% (inactive) | –
O=C(O)CCn1c2c(c3ccccc31)C[C@H](NS(=O)(=O)c1ccc(F)cc1)CC2 | 14% [at 35.3 µM] (inactive) | –
CCCCCCCCC(C)=O | -15% (inactive) | –
O[C@@H](c1cc(C(F)(F)F)nc2c(C(F)(F)F)cccc12)[C@H]1CCCCN1 | – | 23.9 µM (active)
COc1cccc(OC)c1O | 3.99% (inactive) | –
CCOC(=O)C1=C(C)NC(C)=C(C(=O)OCC)C1c1ccccc1/C=C/C(=O)OC(C)(C)C | -14% [at 35.3 µM] (inactive) | –
O=CC1CC1 | -0.652% (inactive) | –
C=C[C@](C)(O)CC[C@@H]1[C@@]2(C)CCCC(C)(C)[C@@H]2CC[C@@]1(C)O | – | 43.6 µM (active)
C=C(C)CCCC | 7.04% (inactive) | –
OCCCS | -6.13% (inactive) | –
CCOC(/C=C(\C)CCC=C(C)C)OCC | -6.94% (inactive) | –
O=S(=O)(O)c1cc(S(=O)(=O)O)c2ccc3c(S(=O)(=O)O)cc(S(=O)(=O)O)c4ccc1c2c43 | -6.93% [at 15.8 µM] (inactive) | –
CC1=C(/C=C/C(C)=C/C=C/C(C)=C/C(=O)Nc2ccc(O)cc2)C(C)(C)CCC1 | – | inactive
CCCCOC(=O)C(C)CC (stereo not given) | -4.5% (inactive) | –
CN1CN(C)CN(C)C1 | 2.87% (inactive) | –
COc1ccc2sc(C(=O)Nc3nnn[nH]3)c(OC(C)C)c2c1 | 1.18% (inactive) | –
NC(=O)C(=O)N/N=C/c1ccc([N+](=O)[O-])o1 | -7.36% [at 35.3 µM] (inactive) | –
CCCSS/C(CCO)=C(\C)N(C=O)Cc1cnc(C)nc1N | 6.77% [at 35.3 µM] (inactive) | –
CNC(=O)c1cc(Oc2ccc(NC(=O)Nc3ccc(Cl)c(C(F)(F)F)c3)cc2)ccn1 | 10.4% [at 35.3 µM] (inactive) | –

SMILES | cytotoxicity increase | Potency
COC(=O)CC#N | -1.42% (inactive) | –
CCCCCCC(C)OC(=O)COc1nc(F)c(Cl)c(N)c1Cl (stereo not given) | 19.6% (inactive) | –
COc1cccc(O)c1 | -17.6% (inactive) | –
CCCCCCCC(C)=O | -7.81% (inactive) | –
CCCCCCS | -6.24% (inactive) | –
CC1(C)C(=O)N(Br)C(=O)N1Br | 0.934% (inactive) | –
CCN(CC)CCOc1ccc(C(O)(Cc2ccc(Cl)cc2)c2ccc(C)cc2)cc1 (stereo not given) | – | 23.9 µM (active)
C=CC(C)C#N (stereo not given) | -11.6% (inactive) | –
CCCCCCCOC(=O)c1ccccc1C(=O)OCCCCCCC | -14% (inactive) | –
COc1ccc(-n2nc(CCC(=O)N(C)O)cc2-c2ccc(Cl)cc2)cc1 | -5.38% [at 35.3 µM] (inactive) | –
CCOC(=O)[C@@](C)(N)Cc1ccc(O)c(O)c1 | -3.96% [at 35.3 µM] (inactive) | –
CN(C)CCOC(c1ccccc1)c1ccccc1 (tested in a mixture with another compound) | -2.53% (inactive) | –
O=C(Nc1ccc(Cl)c(Cl)c1)c1cc(Cl)cc(Cl)c1O | – | 49 µM (active)
Cc1cc2c(C(C)C)c(O)c(O)c(C=O)c2c(O)c1-c1c(C)cc2c(C(C)C)c(O)c(O)c(C=O)c2c1O | – | 19 µM (active)
CCCCN(C)C | 13.1% (inactive) | –
Cc1cccc(C)n1 | -0.349% (inactive) | –
CCc1c(C(=O)O)c(=O)cnn1-c1ccc(Cl)cc1 | -7.26% (inactive) | –
CCN(CC)c1ccc(N)cc1 | – | 44.8 µM (active)
C[C@@H]1CC[C@H]2C(C)(C)[C@H]3C[C@@]12CC[C@@]3(C)O | – | 38.8 µM (active)
Brc1ccccn1 | -9.7% (inactive) | –
